HADH2 inhib = blocks human hydroxyacyl-CoA dehydrogenase type II; Q99714; recombinant HADH2, NADH fluorescence, beta-hydroxybutyryl-CoA; Potency, µM (series often up to 57.1 µM), usual class: inhibitors; hit rate 3.4% among 73,000; note: nearly all actives have a fitted effect of over 60% in size
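Activity measured as NADH fluorescence gain (360/450 nm), taken as the change between first and last reads of a 4-min kinetic run. Conditions: pH 9.0 Tris buffer, 20 nM E. coli-expressed His-tagged enzyme, 1 mM NAD+, 90 uM beta-hydroxybutyryl-CoA; 15-min compound preincubation.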
ERK AVP inh = blocks ERK signaling stimulated by vasopressin | HEK293-V1b, vasopressin-stimulated pERK AlphaScreen | Potency, µM (top dose mostly 57.5 µM), most hits filed as inhibitors | hit rate 0.99% among 72,000; note: nearly all actives have a fitted effect of over 55% in size
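Overnight-seeded V1b-HEK293 cells in 1% FBS got compound, then vasopressin (25 nM final, 5 min, 37C), then lysis buffer. AlphaScreen detection of phospho-ERK; activity normalized to basal and full-stimulation controls.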
ALOX15 inhib = inhibitors of human 15-lipoxygenase (ALOX15); P16050; purified 15hLO-1, xylenol orange hydroperoxide absorbance; Potency, µM (titrated, usually from 57.1 µM), usual class: inhibitors; hit rate 1.4% among 74,000; note: nearly all actives have a fitted effect of over 55% in size
Target sequence (P16050 whole entry, looked up): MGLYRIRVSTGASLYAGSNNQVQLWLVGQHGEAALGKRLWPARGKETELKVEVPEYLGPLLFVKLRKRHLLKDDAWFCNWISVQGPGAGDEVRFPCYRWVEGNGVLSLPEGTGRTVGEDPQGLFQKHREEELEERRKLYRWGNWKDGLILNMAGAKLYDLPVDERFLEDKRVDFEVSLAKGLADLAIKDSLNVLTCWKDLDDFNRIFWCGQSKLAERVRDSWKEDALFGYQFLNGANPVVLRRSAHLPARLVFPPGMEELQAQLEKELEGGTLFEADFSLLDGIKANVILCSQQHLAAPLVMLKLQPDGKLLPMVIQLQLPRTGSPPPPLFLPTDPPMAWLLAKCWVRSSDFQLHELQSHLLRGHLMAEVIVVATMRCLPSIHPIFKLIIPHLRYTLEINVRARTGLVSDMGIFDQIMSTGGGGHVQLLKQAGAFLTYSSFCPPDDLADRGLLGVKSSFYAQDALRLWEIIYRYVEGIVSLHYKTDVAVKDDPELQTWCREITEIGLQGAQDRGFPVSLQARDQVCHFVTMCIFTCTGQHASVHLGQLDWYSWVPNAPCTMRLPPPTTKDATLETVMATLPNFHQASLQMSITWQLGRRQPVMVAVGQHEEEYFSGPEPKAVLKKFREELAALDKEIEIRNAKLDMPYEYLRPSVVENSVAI
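Hydroperoxide formed from arachidonic acid (50 uM) by purified human 15hLO-1 (40 nM) oxidizes ferrous iron, and the ferric-xylenol orange complex is read at 573 versus 405 nm. Compounds were preincubated 15 min; reaction ran 6 min at room temperature.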
HSD17B inh = inhibitors of human HSD17B10 dehydrogenase. Q99714. recombinant HSD17B10, NADH fluorescence kinetic. Potency, µM (titrated, usually from 57.1 µM), usual class: inhibitors. hit rate 7.6% among 75,000;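 note: the protocol describes HADH2 (HSD17B10) and not the HSD17B4 of the title; nearly all actives have a fitted effect of over 70% in size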
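20 nM HADH2, pH 9.0 Tris/Tween; cpd preinc 15 min RT; start w/ 1 mM NAD+ + 90 uM b-hydroxybutyryl-CoA; kinetic fluor ex360/em450 q30s x 4 min; delta last-first.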
FLuc inh = blocks Photinus pyralis firefly luciferase activity; AID 411; Potency, µM (titrated, usually from 57.1 µM), most hits filed as inhibitors; hit rate 2.2% among 72,000; purified firefly luciferase, luminescence, 8 min; note: nearly all actives have a fitted effect of over 40% in size
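qHTS concentration-response profiling: light output of P. pyralis luciferase with luciferin and 10 uM ATP, imidazole buffer pH 7.2. Read by luminescence after 8-min room-temperature incubation.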
PK Bst = alters activity of Bacillus stearothermophilus pyruvate kinase; purified pyruvate kinase, luminescence ATP production; ribose 5-phosphate activator present at AC10; Potency, µM; hit rate 1.2% among 51,000; AID 361; in the data active = potency below about 11 µM; inconclusive = mostly about 12 µM to 25 µM;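 the screen sought inhibitors and activators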
Each line names hits and unclear results; the compound was inactive in the other large screens. An excerpt weighted towards active compounds, which were near 11% of everything screened. Unless noted, calls come from the whole dose curve; as a rule, active = well fitted curve in the direction sought with a large enough effect; inconclusive = small, poorly fitted or top-dose-only effect, or another doubt; inactive = no such curve, though single readings can be large; an effect the other way counts as inactive or inconclusive.

CN(C)CCSCCO	none (no result: PK Bst)
N#Cc1c(NCCCO)nc(NCc2ccccc2)c2c1CCN(Cc1ccccc1)C2	ALOX15 inhib 5µM, HSD17B inh 16µM
CNc1ncnc2ccc(-c3ccccc3C#N)cc12	ERK AVP inh inconclusive, HSD17B inh 3.16µM (no result: PK Bst)
CC1(C)[C@@H]2CC[C@@]1(CS(=O)(=O)Nc1ccccc1)C(=O)C2	none (no result: PK Bst)
Cc1sc2nc3ccc(N4CCCC4)nn3c(=O)c2c1C	HSD17B inh inconclusive, FLuc inh inconclusive (no result: PK Bst)
N#CCCn1c(=O)c(-c2cccs2)nc2cnc(N3CCNCC3)nc21	HSD17B inh 12.6µM (no result: PK Bst)
COC(=O)c1ccccc1NC(=O)NCc1ccccn1	HSD17B inh 25µM
CCOC(=O)c1ccc(Nc2cc(C)nc(N3CCOCC3)n2)cc1	ALOX15 inhib inconclusive, HSD17B inh 32µM, PK Bst 1.5
Cc1cc(-c2cc(C)c(O)c(C(C)(C)C)c2)cc(C(C)(C)C)c1O	none (no result: PK Bst)
Cc1cc(-c2nnco2)c(C)n1-c1ccccc1	FLuc inh 12.6µM (no result: PK Bst)
S=C(Nc1ccc2cn[nH]c2c1)Nc1ccc2cn[nH]c2c1	HADH2 inhib inconclusive, HSD17B inh inconclusive (no result: PK Bst)
Cc1ccc(-n2nc(C(=O)NCc3ccco3)c3c4ccccc4n(C)c3c2=O)cc1	HADH2 inhib inconclusive, HSD17B inh 10µM
Cn1cccc1C(=O)N1CCC2(CC1)CCN(c1cccc(-c3ccccc3)c1)CC2	ERK AVP inh inconclusive, HSD17B inh inconclusive (no result: PK Bst)
Nc1nc2sc3c(c2cc1C(=O)N1CCOCC1)CCCC3	ERK AVP inh inconclusive, ALOX15 inhib 3.2µM, HSD17B inh 25µM, FLuc inh inconclusive (no result: PK Bst)
O=C(O)C1C2CCC(C2)C1C(=O)Nc1nc2ccccc2s1 (stereo not given)	none
Cc1oc(C)c2c(=O)ccc3c(c12)OC(N)=C(C#N)C3c1ccccc1 (stereo not given)	HADH2 inhib inconclusive, ALOX15 inhib inconclusive, HSD17B inh 20µM
CCOc1ccc(NC(C)=O)cc1	none (no result: PK Bst)
Fc1ccccc1N1CCN(CCCNc2ccc3nncn3n2)CC1	none (no result: PK Bst)
O=C(O)C1CCCN1S(=O)(=O)c1ccc2[nH]c(=O)c(=O)[nH]c2c1 (stereo not given)	HADH2 inhib inconclusive, HSD17B inh 31.6µM
CC(C)CC(C(=O)Nc1oc(-c2ccco2)c(-c2ccco2)c1C#N)N1C(=O)c2ccccc2C1=O (stereo not given)	HADH2 inhib 12.6µM, ERK AVP inh inconclusive, ALOX15 inhib 25.1µM, HSD17B inh 2.51µM
CS(=O)(=O)N1CCC2(CC1)CN(C(=O)Nc1ccccc1)C2	ALOX15 inhib 0.5µM (no result: PK Bst)
N.N.N.N.N.N.N.N.N.N.N.N.N.N.O.O.[Ru].[Ru].[Ru]	HADH2 inhib inconclusive, ERK AVP inh 15.8µM, FLuc inh inconclusive (no result: PK Bst)
CC1(C)CCC2=C(O1)c1ccccc1C(=O)C2=O	ERK AVP inh inconclusive, ALOX15 inhib inconclusive (no result: PK Bst)
COC(=O)c1ccc(C(NC(=O)OCc2ccccc2)/C(I)=C/[C@@H](C)C(=O)NCc2ccc(C)o2)cc1 (stereo not given in full)	HADH2 inhib inconclusive (no result: FLuc inh, PK Bst)
CCOc1ccc(C(=O)Nc2cc(C)on2)cc1OCC	ERK AVP inh inconclusive
N#Cc1c(N)nc(N2CCCC2)c(C#N)c1-c1ccc(Cl)cc1	HADH2 inhib inconclusive, HSD17B inh 32µM
COCC(=O)N(Cc1cc2cc(OC)ccc2[nH]c1=O)c1ccc(C)cc1	HSD17B inh 25µM
CC(C)C[C@@H](CC(=O)N[C@H](CC(=O)N[C@@H]1CCCC[C@H]1C(=O)N[C@H](CC(=O)N[C@@H](CCC(=O)O)CC(=O)O)Cc1c[nH]c2ccccc12)C(C)C)NC(=O)[C@@H]1CNCC[C@H]1N	none (no result: ERK AVP inh, ALOX15 inhib, HSD17B inh, FLuc inh, PK Bst)
COc1ccc(CNc2ccnc(-c3cccc(NS(C)(=O)=O)c3)n2)c(OC)c1	none (no result: PK Bst)
CNc1nc(-c2ccc3c(c2)OCO3)nc2ccccc12	HADH2 inhib inconclusive, ERK AVP inh inconclusive, HSD17B inh inconclusive (no result: PK Bst)
N#C/C(=C/c1ccc(N2CCCCCC2)o1)c1ccc(F)cc1	ERK AVP inh 25µM, ALOX15 inhib inconclusive, HSD17B inh inconclusive (no result: PK Bst)
N#Cc1cccc(-c2ccc3ncnc(NCc4cccnc4)c3c2)c1	HADH2 inhib inconclusive, HSD17B inh 32µM (no result: PK Bst)
COCC(=O)N1CCC[C@@]2(CCN(c3ncccn3)C2)C1	HSD17B inh inconclusive (no result: PK Bst)
Cc1cc(C)n2cc(CSc3nc4cc(Cl)ccc4o3)nc2n1	HADH2 inhib inconclusive, HSD17B inh inconclusive
S=c1ccss1	ALOX15 inhib 7.9µM, HSD17B inh inconclusive (no result: HADH2 inhib, FLuc inh, PK Bst)
Cc1nn(-c2ccc(F)cc2)c2nc(N)c(C#N)c(-c3cccs3)c12	HADH2 inhib inconclusive, ALOX15 inhib inconclusive, HSD17B inh inconclusive
c1cc(CSSCc2ccncc2)ccn1	HADH2 inhib inconclusive (no result: PK Bst)
COc1ccc(S(=O)(=O)C(C#N)c2nc3ccccc3nc2N2CCCCC2)cc1 (stereo not given)	none
Cc1c(-c2nc(N)nc(Nc3ccccc3)n2)oc2ccccc12	ALOX15 inhib inconclusive, HSD17B inh 25.1µM, FLuc inh 25.1µM, PK Bst inconclusive
